# Source: PubChem BioAssay (NCATS)
# Results filed as inconclusive are left out. Entries that show only a call come without a potency. Active and inactive are the calls of the source. Unless noted, calls come from the whole dose curve.
# Experiments:
# [1] = qHTS profiling of the MIPE4 collection as inhibitors of Plasmodium falciparum (3D7) proliferation (AID 743344; call rule not given here); conditions: P. falciparum 3D7 in erythrocytes, SYBR Green DNA fluorescence, 72 h; at 28.5 µM unless noted
# In short: (§1)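 Erythrocytes infected with P. falciparum (0.3% parasitemia, 2.5% hematocrit) incubated with compounds 72 h at 37 C, 5% CO2. Lysis with saponin/Triton buffer containing SYBR Green I, overnight at room temperature in the dark; DNA fluorescence (485/535 nm) normalised to 0.29 uM artemisinin and DMSO.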
# [2] = qHTS profiling of the MIPE4 collection as inhibitors of Plasmodium falciparum (DD2) proliferation (AID 743345; call rule not given here); conditions: P. falciparum Dd2 in erythrocytes, SYBR Green DNA, 72 h; at 28.5 µM unless noted
# In short: as §1
# [3] = qHTS profiling of the MIPE4 collection as inhibitors of Plasmodium falciparum (DD2) proliferation (Rep 2) (AID 743346; call rule not given here); conditions: P. falciparum Dd2 in erythrocytes, SYBR Green DNA, 72 h; at 28.5 µM unless noted
# In short: as §1
# [4] = qHTS profiling of the MIPE4 collection as inhibitors of Plasmodium falciparum (HB3) proliferation (AID 743347; call rule not given here); conditions: P. falciparum HB3 in erythrocytes, SYBR Green DNA, 72 h; at 28.5 µM unless noted
# In short: as §1
# [5] = qHTS for Inhibitors of the Functional Ribonucleoprotein Complex (vRNP) of Lassa (LASV) Arenavirus: LASV Primary Screen - GLuc reporter signal (AID 1347082; calls by dose curve; tested in HEK293 reporter line; note: nearly all actives have a fitted effect of over 60% in size; note: potency is the fitted concentration of half-maximal effect)
# [6] = qHTS for Inhibitors of the Functional Ribonucleoprotein Complex (vRNP) of Lassa (LASV) Arenavirus: Viability assay - alamar blue signal for LASV Primary Screen (AID 1347083; calls by dose curve; tested in HEK293 reporter line; note: nearly all actives have a fitted effect of over 80% in size; note: potency is the fitted concentration of half-maximal effect)
# [7] = qHTS for Inhibitors of the Functional Ribonucleoprotein Complex (vRNP) of Lymphocytic Choriomeningitis Arenaviruses (LCMV): Viability assay - alamar blue signal for LCMV Primary Screen (AID 1347085; calls by dose curve; tested in HEK293 reporter line; note: nearly all actives have a fitted effect of over 80% in size; note: potency is the fitted concentration of half-maximal effect)
# [8] = target: Nucleoprotein (Lymphocytic choriomeningitis virus (strain Armstrong)) (UniProt P09992); assay: qHTS for Inhibitors of the Functional Ribonucleoprotein Complex (vRNP) of Lymphocytic Choriomeningitis Arenaviruses (LCMV): LCMV Primary Screen - GLuc reporter signal (AID 1347086); note: nearly all actives have a fitted effect of over 70% in size; note: potency is the fitted concentration of half-maximal effect
# [9] = system: CRL-7250; assay: qHTS assay to identify novel small-molecules to repurpose for Merkel cell carcinoma treatment (AID 1296009; active = well fitted curve in the direction sought with a large enough effect; an effect the other way counts as inactive or inconclusive; note: nearly all actives have a fitted effect of over 60% in size); conditions: MCC and control cell lines, CellTiter-Glo viability, 72 h; series mostly up to 92 µM
# In short: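 Cells were incubated with compound for 72 hr at 37 degree celsius before CellTiter-Glo addition. Luminescence was normalized with no-cell wells as full cytotoxicity and DMSO as baseline.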
# [10] = Cytotoxicity counterscreen for inhibitors of SARS-CoV-2 cell entry (AID 1645845); note: nearly all actives have a fitted effect of over 50% in size
# In short: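 HEK293-ACE2 cells (Expi293F stably expressing human ACE2) seeded overnight, then compound for 1 h plus 48 h at 37C. Viability as ATP content by luminescence; normalized to wells with cells and media-only wells.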
# [11] = Primary qHTS to identify inhibitors of SARS-CoV-2 cell entry (AID 1645846); conditions: activity change, negative = inhibition: at 57.1 µM (top of the series) unless noted; note: nearly all actives have a fitted effect of over 45% in size; note: potency is the fitted concentration of half-maximal effect
# In short: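 HEK293-ACE2 (Expi293F, stable hACE2), 1500 cells/well, o/n 37C; cpd 23 nL pin, 1 h; MLV-PP w/ SARS-CoV-2-S (Wuhan-Hu-1, Δ19 C-term); 48 h 37C; Bright-Glo luminescence; normalized vs S-PP and bald PP.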
# [12] = Validation screen for inhibitors of Lassa infection (AID 463096)
# [13] = Inducers of the Endoplasmic Reticulum Stress Response (ERSR) in human glioma: Validation (AID 504836; active = well fitted curve in the direction sought with a large enough effect; an effect the other way counts as inactive or inconclusive)
# In short: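 Stably transfected U87-MG glioma cells carrying a GRP78-based luciferase sensor; 16 h compound incubation. Luminescence end-point read 10 min after Bright-Glo addition at room temperature.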
# [14] = Confirmatory qHTS to identify inhibitors of SARS-CoV-2 cell entry (AID 1645844); note: potency is the fitted concentration of half-maximal effect; nearly all actives have a fitted effect of over 45% in size
# In short: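 HEK293-ACE2 cells were pretreated 1 h with compound, then infected with MLV-based pseudoparticles bearing C-terminally truncated Wuhan-Hu-1 spike for 48 h at 37C; luciferase luminescence normalized to spike PP and bald PP wells.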
# [15] = VSVG counterscreen qHTS to identify inhibitors of SARS-CoV-2 cell entry (AID 1645847); note: potency is the fitted concentration of half-maximal effect; nearly all actives have a fitted effect of over 65% in size
# In short: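 Expi293F/hACE2 cells, overnight plating; cpd 1 h, 37C/5% CO2; + VSV-G PP (MLV pseudotyping), 48 h; supernatant removed, Bright-Glo luciferase read. Norm: VSV-G PP and bald PP wells.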
# Sequence of Nucleoprotein (Lymphocytic choriomeningitis virus (strain Armstrong)) (P09992 whole entry, looked up): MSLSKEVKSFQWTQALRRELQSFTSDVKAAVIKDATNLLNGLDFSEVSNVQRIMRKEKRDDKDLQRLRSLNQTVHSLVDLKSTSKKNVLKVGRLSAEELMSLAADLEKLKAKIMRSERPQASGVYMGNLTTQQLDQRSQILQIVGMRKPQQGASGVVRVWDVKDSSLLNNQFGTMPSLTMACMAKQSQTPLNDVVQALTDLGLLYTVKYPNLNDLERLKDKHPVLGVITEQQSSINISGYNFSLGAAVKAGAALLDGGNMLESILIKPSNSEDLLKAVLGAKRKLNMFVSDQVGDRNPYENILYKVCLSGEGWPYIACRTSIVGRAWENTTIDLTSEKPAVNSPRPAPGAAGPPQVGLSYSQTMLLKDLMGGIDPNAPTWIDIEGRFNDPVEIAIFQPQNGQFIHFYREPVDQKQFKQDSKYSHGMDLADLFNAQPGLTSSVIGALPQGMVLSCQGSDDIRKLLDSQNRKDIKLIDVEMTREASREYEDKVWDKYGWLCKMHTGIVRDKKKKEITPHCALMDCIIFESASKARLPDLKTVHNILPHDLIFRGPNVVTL
structure (smiles),measurement,setting,value
O=C(O)C(=O)Nc1cccc(C2=NN=N[N]2)c1,"parasite growth, % of DMSO control",[1],82.2%
same,"parasite growth remaining, % of DMSO control (lower = more inhibition)",[2],99.9%
same,"parasite growth, % of control (lower = inhibition)",[3],136%
same,"growth, % of control",[4],97.2%
same,Potency,[5],inactive
same,Potency,[6],inactive
same,Potency,[7],inactive
same,Potency,[8],inactive
same,Potency,[9],inactive
Nc1ncnc2c1ncn2[C@@H]1O[C@@H](CO)[C@H](O)[C@H]1O,Potency,[5],inactive
same,Potency,[6],inactive
same,Potency,[8],inactive
same,Potency,[9],inactive
CCC[C@@H](NC(=O)[C@@H]1[C@H]2CCC[C@@H]2CN1C(=O)[C@@H](NC(=O)[C@@H](NC(=O)c1cnccn1)C1CCCCC1)C(C)(C)C)C(=O)C(=O)NC1CC1,Potency,[5],inactive
same,Potency,[6],inactive
same,Potency,[8],inactive
same,Potency,[9],inactive
COc1cc(F)c(C(C)C)cc1-c1ccc(C(F)(F)F)cc1CN1C(=O)O[C@H](c2cc(C(F)(F)F)cc(C(F)(F)F)c2)[C@@H]1C,Potency,[5],inactive
same,Potency,[6],0.0273 µM (active)
same,Potency,[7],0.0193 µM (active)
same,Potency,[10],inactive
same,"activity change, negative = inhibition",[11],-5.3%
same,Potency,[9],inactive
O=C1CCC[C@@H]2[C@H]3CCC[N+]4([O-])CCC[C@@H](CN12)[C@@H]34 (some centres not stated),Potency,[5],inactive
same,Potency,[6],inactive
same,Potency,[7],inactive
same,Potency,[8],inactive
same,"activity change, negative = inhibition",[11],-3.17%
same,Potency,[9],inactive
CCN1C[C@H](C)n2c(c(O)c3c(=O)n(Cc4ccc(F)c(Cl)c4)nc(C(=O)NC)c32)C1=O,"parasite growth, % of DMSO control",[1],43.2%
same,"parasite growth remaining, % of DMSO control (lower = more inhibition)",[2],55.9%
same,"growth, % of control",[4],48.6%
same,Potency,[5],inactive
same,Potency,[6],inactive
same,Potency,[7],inactive
same,Potency,[8],inactive
same,Potency,[9],inactive
O=C(O)C1CCCN(CCC=C(c2ccccc2)c2ccccc2)C1 (configuration not stated),Potency,[12],inactive
same,outcome,[13],inactive
same,Potency,[5],inactive
same,Potency,[6],inactive
same,Potency,[7],inactive
same,Potency,[8],inactive
same,Potency,[10],inactive
same,"activity change, negative = inhibition",[11],-1.36%
same,Potency,[9],inactive
CC(C(C)N1CC(=O)NC(=O)C1)N1CC(=O)NC(=O)C1 (configuration not stated),Potency,[5],inactive
same,Potency,[6],inactive
same,Potency,[7],inactive
same,Potency,[8],inactive
same,Potency,[10],inactive
same,"activity change, negative = inhibition",[11],-28.5%
same,Potency,[9],inactive
CCN1CCCC1CNC(=O)c1cc(S(N)(=O)=O)ccc1OC (configuration not stated),Potency,[12],inactive
same,outcome,[13],inactive
same,Potency,[5],inactive
same,Potency,[6],inactive
same,Potency,[7],inactive
same,Potency,[8],inactive
same,Potency,[9],inactive
CC(=O)N1CCN(c2ccc(OCc3nn(C)c(C)c3-c3cccc4c(CCCOc5cccc6ccccc56)c(C(=O)O)n(Cc5cccnc5)c34)cc2)CC1,Potency,[5],inactive
same,Potency,[6],inactive
same,Potency,[8],inactive
same,Potency,[9],inactive
C[C@@H]1[C@H](C)CC[C@]2(C(=O)O)CC[C@]3(C)C(=CC[C@@H]4[C@@]5(C)CC[C@H](O)C(C)(C)[C@H]5CC[C@]43C)[C@@H]12,Potency,[5],inactive
same,Potency,[6],35.2 µM (active)
same,Potency,[8],inactive
same,Potency,[9],inactive
CN(C)CC(C)(C)CNc1nn2c(-c3ccccc3)nnc2cc1C1CCC1,Potency,[5],inactive
same,Potency,[6],15.3 µM (active)
same,Potency,[7],2.17 µM (active)
same,Potency,[8],17.2 µM (active)
same,Potency,[10],inactive
same,"activity change, negative = inhibition",[11],-2.68%
same,Potency,[9],inactive
Cc1ccccc1-n1c(Cn2nc(-c3cccc(O)c3)c3c(N)ncnc32)nc2cccc(C)c2c1=O,Potency,[5],19.3 µM (active)
same,Potency,[6],6.11 µM (active)
same,Potency,[7],4.32 µM (active)
same,Potency,[8],3.85 µM (active)
same,Potency,[10],inactive
same,"activity change, negative = inhibition",[11],-14.4%
same,Potency,[9],inactive
CCOc1ccccc1OCCNC(C)Cc1ccc(OC)c(S(N)(=O)=O)c1 (configuration not stated),Potency,[5],inactive
same,Potency,[6],inactive
same,Potency,[8],inactive
same,Potency,[9],inactive
Cc1ccc(O)c(C(CCN(C(C)C)C(C)C)c2ccccc2)c1 (configuration not stated),"parasite growth remaining, % of DMSO control (lower = more inhibition)",[2],32%
same,Potency,[5],inactive
same,Potency,[6],inactive
same,Potency,[7],inactive
same,Potency,[8],inactive
same,Potency,[10],inactive
same,Potency,[9],inactive
Nc1ccc(C(=O)Nc2cccc(-c3nc(N4CCOCC4)c4oc5ncccc5c4n3)c2)cn1,Potency,[5],inactive
same,Potency,[6],1.22 µM (active)
same,Potency,[7],0.968 µM (active)
same,Potency,[14],0.192 µM (active)
same,Potency,[11],0.891 µM (active)
same,Potency,[15],0.0048 µM (active)
same,Potency,[9],inactive
COc1ccc([C@@H]2CNC(=O)C2)cc1OC1CCCC1,Potency,[5],inactive
same,Potency,[6],2.73 µM (active)
same,Potency,[7],3.43 µM (active)
same,Potency,[8],inactive
same,Potency,[10],inactive
same,"activity change, negative = inhibition",[11],2.39%
same,Potency,[9],inactive
